Out of some 39,000 compounds screened, about 3,300 (8.5%) were called active. The sample holds actives, similar compounds and a random draw of the others, so the mix is not that of the screen.
Test system: HepG2
Assay: cytotoxicity call (relative viability < 0.9)
Conditions: 10 µM

| Compound | cytotoxicity call |
| --- | --- |
| COCc1nc(C)c(CN)s1 | inactive |
| Cc1cc(O)c(C(=O)NC(C(=O)NC2C(=O)N3C(C(=O)O)=C(CSc4nnnn4C)CSC23)c2ccc(O)cc2)cn1 (stereo not drawn) | inactive |
| C[C@@H]1CN([C@H](C)CO)C(=O)CCCn2cc(nn2)CO[C@@H]1CN(C)C(=O)C1CC1 | inactive |
| O=C(NCCCO)C(=O)NC[C@H]1COc2ccccc2O1 | inactive |
| C[C@@H]1CCCCO[C@@H](CN(C)Cc2ccc(C(F)(F)F)cc2)[C@@H](C)CN([C@H](C)CO)C(=O)c2cc(NS(=O)(=O)c3ccc(F)cc3)ccc2O1 | active |
| COc1cc([C@@H]2c3cc4c(cc3[C@@H](O[C@@H]3O[C@@H]5CO[C@@H](C)O[C@H]5[C@H](O)[C@H]3O)[C@@H]3COC(=O)[C@@H]23)OCO4)cc(OC)c1O | inactive |
| C[C@@H]1O[C@@H](O[C@H]2[C@H](O[C@H]3[C@H](O)[C@@H](C(=O)O)O[C@@H](O[C@H]4CC[C@]5(C)[C@H]6CC[C@]78OC[C@@]9(CCC(C)(C)C[C@@H]97)[C@H](O)C[C@@]8(C)[C@]6(C)CC[C@H]5C4(C)C)[C@@H]3OC3O[C@H](CO)[C@@H](O)[C@H](O)[C@H]3O)O[C@H](CO)[C@H](O)[C@@H]2O)[C@H](O)[C@H](O)[C@H]1O (stereo partly drawn) | active |
| COc1ccccc1NC(=O)N(C)C[C@@H]1Oc2ncc(C#CC(C)C)cc2C(=O)N([C@H](C)CO)C[C@H]1C | inactive |
| C[C@@H]1CCCCO[C@@H](CN(C)Cc2ccncc2)[C@@H](C)CN([C@H](C)CO)C(=O)c2cc(NC(=O)Nc3ccc(C(F)(F)F)cc3)ccc2O1 | active |
| O=C1N[C@H](Cc2c[nH]c3ccccc23)COC(=O)[C@@H](Cc2ccc(F)cc2)CC=CC[C@@H]1CC(=O)N(CCO)Cc1ccccc1 | inactive |
| Cc1ccc(S(=O)(=O)N(C)C[C@H]2Oc3cc(C#Cc4ccccc4)ccc3S(=O)(=O)N([C@H](C)CO)C[C@@H]2C)cc1 | inactive |
| O=C(N[C@@H]1C=C[C@H](CC(=O)N2CCOCC2)O[C@@H]1CO)c1ccc2c(c1)OCO2 | inactive |
| COc1ccc(CN(C)C[C@H]2Oc3ccc(NC(=O)Nc4cccc5ccccc45)cc3C(=O)N([C@H](C)CO)C[C@H]2C)cc1 | inactive |
| O=C(C[C@H]1CC[C@@H]2[C@H](COC[C@@H](O)CN2S(=O)(=O)c2ccc(Oc3ccccc3)cc2)O1)NCCN1CCCCC1 | inactive |
| C[C@@H]1CN([C@H](C)CO)C(=O)c2cc(NS(=O)(=O)c3ccc(Cl)cc3)ccc2O[C@@H](C)CCCCO[C@H]1CN(C)C(=O)Nc1ccc2c(c1)OCO2 | inactive |
| O=C(C[C@H]1C[C@@H]2c3cc(NC(=O)NC4CCCC4)ccc3O[C@@H]2[C@@H](CO)O1)NCc1ccc2c(c1)OCO2 | inactive |
| C[C@@H]1CN([C@H](C)CO)C(=O)c2cc(NC(=O)Nc3ccccc3)ccc2O[C@@H](C)CCCCO[C@H]1CN(C)Cc1ccc(C(F)(F)F)cc1 | active |
| COC1OC2OC3(C)CCC4C(C)CCC(C1C)C24OO3 (stereo not drawn) | inactive |
| Nc1cc(=O)nc(C(F)(F)F)[nH]1 | inactive |
| Cc1noc(C)c1NC(=O)Nc1ccc2c(c1)C(=O)N([C@H](C)CO)C[C@H](C)[C@@H](CN(C)C(=O)Nc1ccccc1)OCCCC[C@H](C)O2 | inactive |
| CS(=O)(=O)Nc1ccc2c(c1)C(=O)NC2=O | inactive |

| Compound | cytotoxicity call |
| --- | --- |
| NC(Cc1cc(I)c(Oc2ccc(O)c(I)c2)c(I)c1)C(=O)O (stereo not drawn) | inactive |
| O=C(C[C@H]1C[C@@H]2c3cc(NC(=O)Cc4ccncc4)ccc3O[C@@H]2[C@H](CO)O1)NCCN1CCCCC1 | inactive |
| COc1ccc2c3c(ccc2c1)-c1[nH]c2ccccc2c1CC3 | inactive |
| COc1ccc(COC[C@]23NC(=S)N[C@H](c4ccccc4O2)[C@@H]3CO[Si](C)(C)C(C)(C)C)cc1 | inactive |
| Cc1ccc(S(=O)(=O)Nc2ccc3c(c2)C(=O)N([C@@H](C)CO)C[C@H](C)[C@@H](CN(C)Cc2ccc4c(c2)OCO4)OCCCC[C@H](C)O3)cc1 | inactive |
| Cc1cn(-c2cc(NC(=O)c3ccc(C)c(Nc4nccc(-c5cccnc5)n4)c3)cc(C(F)(F)F)c2)cn1 | active |
| COc1ccc(COC[C@@]23Oc4ccccc4[C@@H](NC(=S)N2C)[C@H]3CO[Si](C)(C)C(C)(C)C)cc1 | active |
| C[C@@H]1CN([C@H](C)CO)C(=O)Cc2cc(NC(=O)CCN3CCOCC3)ccc2O[C@H]1CN(C)Cc1ccc2c(c1)OCO2 | inactive |
| C[C@@H]1CN([C@H](C)CO)C(=O)c2cc(NS(=O)(=O)c3ccc(Cl)cc3)ccc2O[C@H]1CN(C)Cc1ccc(Oc2ccccc2)cc1 | active |
| C[C@H](O)C#Cc1ccc2c(c1)O[C@@H](CN(C)C(=O)c1ccncc1)[C@@H](C)CN([C@H](C)CO)S2(=O)=O | inactive |
| Cc1noc(C)c1NC(=O)N[C@H]1C=C[C@@H](CC(=O)NCCCN(C)C)O[C@H]1CO | inactive |
| COc1ccc(NC(=O)Nc2ccc3c(c2)C(=O)N([C@@H](C)CO)C[C@@H](C)[C@@H](CN(C)Cc2ccc(Cl)c(Cl)c2)O3)cc1 | inactive |
| C[C@H](CO)N1C[C@H](C)[C@@H](CN(C)Cc2ccc(Cl)c(Cl)c2)Oc2ccc(NC(=O)Nc3ccc4c(c3)OCO4)cc2CC1=O | inactive |
| CSc1ncc(C(=O)NN)n1C | inactive |
| Cc1noc(C)c1S(=O)(=O)Nc1ccc2c(c1)C(=O)N([C@@H](C)CO)C[C@H](C)[C@@H](CN(C)Cc1ccc(C(F)(F)F)cc1)OCCCC[C@@H](C)O2 | inactive |
| C[C@@H]1CN([C@H](C)CO)C(=O)c2cc(NC(=O)Cc3ccccc3)ccc2O[C@@H](C)CCCCO[C@H]1CN(C)Cc1ccc(C(F)(F)F)cc1 | active |
| CCS(=O)(=O)NCC[C@H]1CC[C@H](NC(=O)C2CCOCC2)[C@@H](CO)O1 | inactive |
| CNC[C@@H]1Oc2cc(C#CC(C)(C)O)ccc2S(=O)(=O)N([C@@H](C)CO)C[C@H]1C | inactive |
| Cc1noc(C)c1NC(=O)Nc1ccc2c(c1)C(=O)N([C@H](C)CO)C[C@H](C)[C@H](CN(C)CC1CCCCC1)OCCCC[C@@H](C)O2 | inactive |
| C[C@H]1CCCCO[C@H](CN(C)C(=O)Nc2ccccc2)[C@@H](C)CN([C@@H](C)CO)C(=O)c2cc(NC(=O)C3CCCCC3)ccc2O1 | inactive |
| Cn1c(=O)c2c(nc(SCSc3nc4c(c(=O)n(C)c(=O)n4C)n3C)n2C)n(C)c1=O | inactive |

| Compound | cytotoxicity call |
| --- | --- |
| CC(C)NC(=O)Nc1ccc2c(c1)C(=O)N([C@@H](C)CO)C[C@H](C)[C@H](CN(C)C(=O)NC1CCCCC1)O2 | inactive |
| Cc1ccc(S(=O)(=O)N(C)C[C@H]2Oc3c(NS(=O)(=O)c4cn(C)cn4)cccc3C(=O)N([C@H](C)CO)C[C@@H]2C)cc1 | inactive |
| C[C@@H]1CN([C@@H](C)CO)S(=O)(=O)c2ccc(C#C[C@@H](C)O)cc2O[C@@H]1CN(C)C(=O)c1ccccc1 | inactive |
| C[C@H]1CCCCO[C@@H](CN(C)C(=O)Nc2ccc(C(F)(F)F)cc2)[C@@H](C)CN([C@@H](C)CO)C(=O)c2cc(NC(=O)Nc3ccccc3)ccc2O1 | inactive |
| COCC#Cc1ccc2c(c1)O[C@H](CN(C)C(=O)c1ccccc1F)[C@@H](C)CN([C@H](C)CO)S2(=O)=O | inactive |
| O=C1c2ccccc2C(=O)c2c1ccc(O)c2O | inactive |
| C[C@H]1CCCCO[C@H](CN(C)Cc2ccc(C(F)(F)F)cc2)[C@@H](C)CN([C@@H](C)CO)C(=O)c2cc(NC(=O)Nc3ccccc3)ccc2O1 | active |
| C[C@@H]1CN([C@H](C)CO)C(=O)c2cccc(NC(=O)C3CCCCC3)c2O[C@H]1CN(C)C(=O)Nc1ccc(C(F)(F)F)cc1 | inactive |
| CO[C@H]1O[C@H](COS(=O)(=O)O)[C@@H](O[C@@H]2O[C@@H](C(=O)O)[C@@H](OC)[C@H](O)[C@H]2OS(=O)(=O)O)[C@H](O)[C@H]1NS(=O)(=O)O | inactive |
| C[C@@H]1CN([C@@H](C)CO)C(=O)c2cc(NS(=O)(=O)c3cn(C)cn3)ccc2O[C@@H](C)CCCCO[C@H]1CN(C)C | inactive |
| O=C([O-])CCC(=O)OCC(NC(=O)C(Cl)Cl)C(O)c1ccc([N+](=O)[O-])cc1.[Na+] (stereo not drawn) | active |
| Cc1noc(C)c1NC(=O)N(C)C[C@H]1Oc2ccc(NC(=O)Nc3cccc4ccccc34)cc2CC(=O)N([C@@H](C)CO)C[C@H]1C | inactive |
| C[C@@H]1CCCCO[C@@H](CN(C)C(=O)Nc2cccc3ccccc23)[C@@H](C)CN([C@@H](C)CO)C(=O)c2cc(N(C)C)ccc2O1 | inactive |
| COc1ccc(CN(C)C[C@@H]2OCCCC[C@@H](C)Oc3ccc(NC(=O)CCC(F)(F)F)cc3C(=O)N([C@@H](C)CO)C[C@@H]2C)cc1 | inactive |
| Cc1ccc(S(=O)(=O)Nc2ccc3c(c2)CC(=O)N([C@@H](C)CO)C[C@H](C)[C@@H](CN(C)S(=O)(=O)c2cccs2)O3)cc1 | inactive |
| C[C@H](CO)N1C[C@H](C)[C@@H](CN(C)C(=O)Nc2ccc(C(F)(F)F)cc2)OCCCC[C@H](C)Oc2ccc(NC(=O)NC3CCCCC3)cc2C1=O | inactive |
| C[C@@H]1CN([C@@H](C)CO)C(=O)c2cc(NC(=O)Nc3ccc(F)cc3)ccc2O[C@H]1CN(C)Cc1ccc(C(F)(F)F)cc1 | active |
| Cc1noc(C)c1NC(=O)Nc1ccc2c(c1)C(=O)N([C@@H](C)CO)C[C@@H](C)[C@H](CN(C)Cc1ccccc1)OCCCC[C@H](C)O2 | inactive |
| CO[C@@H](CN(C)C(=O)C1CCOCC1)[C@H](C)CN(C(=O)Nc1ccc(C(F)(F)F)cc1)[C@@H](C)CO | inactive |
| CCCOc1ccc2nc(NC(=O)OC)[nH]c2c1 | active |
| COc1ccc2c3c([nH]c2c1)[C@@H](CO)N(C[C@]13CN(CC2CCOCC2)C1)C(=O)Nc1c(noc1C)C | inactive |

Source: the antibiotic and cytotoxicity screens of Wong et al. (2023)
